# Test results published in PubChem BioAssay (NCATS).
# A number with no mark means an inactive call. Records with an inconclusive call do not appear. Calls of active or inactive are those of the source. Unless noted, the call rests on the fitted dose curve; in most records, active means well fitted curve in the direction sought with a large enough effect; inconclusive means small, poorly fitted or top-dose-only effect, or another doubt; inactive means no such curve, though single readings can be large; an effect the other way counts as inactive or inconclusive.
# Tests used:
# [1] = target: Cytochrome P450 2C9 (Homo sapiens) (UniProt P11712); test: Cytochrome P450 family 2 subfamily C member 9 (CYP2C9) small molecule antagonists: luciferase biochemical (cell-free) qHTS assay (AID 1645842; active means well fitted curve in the direction sought with a large enough effect in the repeat runs; an effect the other way counts as inactive or inconclusive; further: nearly all actives have a fitted effect of over 55% in size; further: potency means the concentration at half of the fitted maximal effect)
# Sequence of Cytochrome P450 2C9 (Homo sapiens) (P11712 whole entry, looked up): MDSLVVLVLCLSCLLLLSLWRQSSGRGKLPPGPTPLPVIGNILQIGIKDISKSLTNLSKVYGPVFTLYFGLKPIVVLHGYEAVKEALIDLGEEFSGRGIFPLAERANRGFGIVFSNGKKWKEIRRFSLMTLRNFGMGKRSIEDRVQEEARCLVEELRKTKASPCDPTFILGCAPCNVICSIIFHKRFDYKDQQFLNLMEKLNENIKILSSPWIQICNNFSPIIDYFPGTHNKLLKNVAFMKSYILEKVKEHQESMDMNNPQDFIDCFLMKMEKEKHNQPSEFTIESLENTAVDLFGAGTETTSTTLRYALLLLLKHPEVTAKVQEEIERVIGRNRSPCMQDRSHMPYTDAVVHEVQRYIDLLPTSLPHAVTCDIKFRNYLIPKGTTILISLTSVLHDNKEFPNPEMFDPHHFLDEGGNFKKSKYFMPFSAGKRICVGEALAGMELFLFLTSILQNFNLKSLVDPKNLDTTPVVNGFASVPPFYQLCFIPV
# Procedure, shortened: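 Luminescence, after 20 min with luciferin detection reagent, reflected CYP2C9 turnover during a 1 h NADPH-driven reaction at 37C. Enzyme-substrate mix contained 0.4% bovine serum albumin and was preincubated with compound 10 min at room temperature.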
# [2] = target: N-terminal Xaa-Pro-Lys N-methyltransferase 1 (Homo sapiens) (UniProt Q9BV86); test: Confirmatory qHTS for Inhibitors of N-terminal methyltransferase 1 (NTMT1): MTaseGlo Assay (AID 1645874); further: nearly all actives have a fitted effect of over 65% in size; further: potency means the concentration at half of the fitted maximal effect
# Sequence of N-terminal Xaa-Pro-Lys N-methyltransferase 1 (Homo sapiens) (Q9BV86 whole entry, looked up): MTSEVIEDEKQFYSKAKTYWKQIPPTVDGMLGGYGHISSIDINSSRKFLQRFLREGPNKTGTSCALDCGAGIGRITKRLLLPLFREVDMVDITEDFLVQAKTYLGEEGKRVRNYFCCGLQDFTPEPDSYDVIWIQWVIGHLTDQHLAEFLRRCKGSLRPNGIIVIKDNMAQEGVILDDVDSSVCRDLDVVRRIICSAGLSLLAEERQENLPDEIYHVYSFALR
# Procedure, shortened: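 Luminescent MTase-Glo read-out of SAH. 125 nM NTMT1, 100 uM SAM, 1 uM SPKRIA substrate, 30 min RT reaction after 15 min compound preincubation. Normalized to no-enzyme and DMSO controls; Hill fit.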
# [3] = Stat Signaling Pathway (AID 446; active means well fitted curve in either direction with a large enough effect, not every such curve was filed as active;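 further: ME-180 cervical cancer cells given 40 pM IL-6 alongside compound; SIE-controlled beta-lactamase reporter measured as 460/530 nm FRET emission ratio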)
# Procedure, shortened: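 ME-180 SIE-bla cells; overnight plating; cpd + IL-6 40 pM, 5 h, 37 C; LiveBLAzer 2.5 h RT; 460/530 nm emission ratio. Normalized to 300 pM IL-6 and 125 nM JAK inhibitor controls.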
# [4] = target: Glucocorticoid receptor (Homo sapiens) (UniProt P04150); test: GR-GFP Redistribution (AID 450;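 active means compounds whose dose series gives a full or clear partial fitted curve of increased nuclear translocation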; further: potency means the concentration at half of the fitted maximal effect); settings: U2OS GR-GFP nuclear translocation, laser cytometry, 2 h
# Sequence of Glucocorticoid receptor (Homo sapiens) (P04150 whole entry, looked up): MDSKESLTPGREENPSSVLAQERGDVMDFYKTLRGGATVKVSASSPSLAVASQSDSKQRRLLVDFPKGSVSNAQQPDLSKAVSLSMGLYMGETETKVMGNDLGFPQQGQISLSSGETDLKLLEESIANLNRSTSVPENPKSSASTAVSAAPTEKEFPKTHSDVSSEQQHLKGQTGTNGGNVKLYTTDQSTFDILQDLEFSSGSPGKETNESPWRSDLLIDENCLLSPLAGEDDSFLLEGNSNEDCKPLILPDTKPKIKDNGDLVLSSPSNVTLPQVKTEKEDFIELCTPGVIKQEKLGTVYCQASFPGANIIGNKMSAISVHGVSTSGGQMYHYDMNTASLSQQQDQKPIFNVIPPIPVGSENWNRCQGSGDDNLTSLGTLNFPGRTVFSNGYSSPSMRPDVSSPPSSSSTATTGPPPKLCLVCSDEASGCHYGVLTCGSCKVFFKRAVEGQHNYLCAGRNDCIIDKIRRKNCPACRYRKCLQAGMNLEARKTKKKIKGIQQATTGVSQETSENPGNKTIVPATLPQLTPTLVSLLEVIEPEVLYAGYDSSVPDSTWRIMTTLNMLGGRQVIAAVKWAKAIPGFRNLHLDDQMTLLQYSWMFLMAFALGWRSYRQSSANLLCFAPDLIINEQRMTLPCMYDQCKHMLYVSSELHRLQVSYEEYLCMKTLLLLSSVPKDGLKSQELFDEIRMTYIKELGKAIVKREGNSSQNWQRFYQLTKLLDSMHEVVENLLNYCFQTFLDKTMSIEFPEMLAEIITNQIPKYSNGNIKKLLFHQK
# [5] = target: Luciferin 4-monooxygenase (Photinus pyralis) (UniProt P08659); test: Biochemical firefly luciferase enzyme assay for NPC (AID 624030);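 further: purified P. pyralis luciferase at 10 nM with luciferin and ATP substrate; series mostly up to about 59 µM; nearly all actives have a fitted effect of over 70% in size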
# Sequence of Luciferin 4-monooxygenase (Photinus pyralis) (P08659 whole entry, looked up): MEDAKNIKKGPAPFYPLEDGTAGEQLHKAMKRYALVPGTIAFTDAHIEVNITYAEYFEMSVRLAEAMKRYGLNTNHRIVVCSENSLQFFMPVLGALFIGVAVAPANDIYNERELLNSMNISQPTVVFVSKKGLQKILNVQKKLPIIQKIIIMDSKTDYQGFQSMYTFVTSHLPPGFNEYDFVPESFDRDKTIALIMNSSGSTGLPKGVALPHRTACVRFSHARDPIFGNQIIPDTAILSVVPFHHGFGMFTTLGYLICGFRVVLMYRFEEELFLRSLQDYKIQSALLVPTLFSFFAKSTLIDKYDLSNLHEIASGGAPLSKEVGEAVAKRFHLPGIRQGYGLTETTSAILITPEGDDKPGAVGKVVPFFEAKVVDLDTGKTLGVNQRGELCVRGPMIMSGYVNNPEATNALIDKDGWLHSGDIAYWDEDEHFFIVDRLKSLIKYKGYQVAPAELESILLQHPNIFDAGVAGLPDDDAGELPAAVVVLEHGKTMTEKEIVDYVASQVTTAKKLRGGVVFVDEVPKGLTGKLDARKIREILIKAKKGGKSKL
# Procedure, shortened: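 Counter-screen for direct inhibition of the luciferase enzyme by approved-drug library compounds, run at 10 nM enzyme in 50 mM Tris acetate (final). Luminescence was read within 5 min of enzyme-buffer addition and normalized to PTC124 versus DMSO (0%).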
# [6] = target: Glutathione peroxidase 1 (Homo sapiens) (UniProt P07203); test: Primary qHTS Assay for Inhibitors of Recombinant Selenoprotein Glutathione Peroxidase 1 (GPX1) (AID 1845191); further: nearly all actives have a fitted effect of over 65% in size
# Sequence of Glutathione peroxidase 1 (Homo sapiens) (P07203 whole entry, looked up): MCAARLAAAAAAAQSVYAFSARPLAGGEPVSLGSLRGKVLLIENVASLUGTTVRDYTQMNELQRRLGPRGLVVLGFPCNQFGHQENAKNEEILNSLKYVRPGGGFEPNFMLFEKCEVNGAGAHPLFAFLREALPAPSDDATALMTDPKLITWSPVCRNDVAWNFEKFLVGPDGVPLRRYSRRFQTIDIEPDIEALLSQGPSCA
# Procedure, shortened: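 Recombinant GPX1 (10 nM final) was preincubated with compound for 30 min at room temperature, then reacted with 1 mM GSH, 0.5 mM CHP, 0.5 mM NADPH and 100 nM glutathione reductase; NADPH fluorescence (340/450 nm) was read at 0 and 15 min.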
# [7] = target: Phospholipid hydroperoxide glutathione peroxidase GPX4 (Homo sapiens) (UniProt P36969); test: Primary qHTS Assay for Inhibitors of Recombinant Selenoprotein Glutathione Peroxidase 4 (GPX4) (AID 1845192); further: series mostly up to about 50 µM; nearly all actives have a fitted effect of over 65% in size
# Sequence of Phospholipid hydroperoxide glutathione peroxidase GPX4 (Homo sapiens) (P36969 whole entry, looked up): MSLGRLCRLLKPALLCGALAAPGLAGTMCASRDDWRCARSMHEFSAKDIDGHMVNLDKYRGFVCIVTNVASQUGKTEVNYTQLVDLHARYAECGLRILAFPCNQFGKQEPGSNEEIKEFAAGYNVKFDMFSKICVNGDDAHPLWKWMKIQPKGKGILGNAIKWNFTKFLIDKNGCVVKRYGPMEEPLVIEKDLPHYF
# Procedure, shortened: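 GR-coupled readout: 100 nM GR, 1 mM GSH, 0.5 mM NADPH; NADPH fluorescence (ex 340/em 450 nm) read at t=0 and after 15 min RT. GPX4 200 nM, preincubated 30 min with compound; substrate 0.5 mM CHP.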
# [8] = target: Rap guanine nucleotide exchange factor 3 (Homo sapiens) (UniProt O95398); test: Confirmatory qHTS for antagonist of cAMP-regulated guanine nucleotide exchange factor 3 (EPAC1) (AID 1645880); further: nearly all actives have a fitted effect of over 55% in size; further: potency means the concentration at half of the fitted maximal effect
# Sequence of Rap guanine nucleotide exchange factor 3 (Homo sapiens) (O95398 whole entry, looked up): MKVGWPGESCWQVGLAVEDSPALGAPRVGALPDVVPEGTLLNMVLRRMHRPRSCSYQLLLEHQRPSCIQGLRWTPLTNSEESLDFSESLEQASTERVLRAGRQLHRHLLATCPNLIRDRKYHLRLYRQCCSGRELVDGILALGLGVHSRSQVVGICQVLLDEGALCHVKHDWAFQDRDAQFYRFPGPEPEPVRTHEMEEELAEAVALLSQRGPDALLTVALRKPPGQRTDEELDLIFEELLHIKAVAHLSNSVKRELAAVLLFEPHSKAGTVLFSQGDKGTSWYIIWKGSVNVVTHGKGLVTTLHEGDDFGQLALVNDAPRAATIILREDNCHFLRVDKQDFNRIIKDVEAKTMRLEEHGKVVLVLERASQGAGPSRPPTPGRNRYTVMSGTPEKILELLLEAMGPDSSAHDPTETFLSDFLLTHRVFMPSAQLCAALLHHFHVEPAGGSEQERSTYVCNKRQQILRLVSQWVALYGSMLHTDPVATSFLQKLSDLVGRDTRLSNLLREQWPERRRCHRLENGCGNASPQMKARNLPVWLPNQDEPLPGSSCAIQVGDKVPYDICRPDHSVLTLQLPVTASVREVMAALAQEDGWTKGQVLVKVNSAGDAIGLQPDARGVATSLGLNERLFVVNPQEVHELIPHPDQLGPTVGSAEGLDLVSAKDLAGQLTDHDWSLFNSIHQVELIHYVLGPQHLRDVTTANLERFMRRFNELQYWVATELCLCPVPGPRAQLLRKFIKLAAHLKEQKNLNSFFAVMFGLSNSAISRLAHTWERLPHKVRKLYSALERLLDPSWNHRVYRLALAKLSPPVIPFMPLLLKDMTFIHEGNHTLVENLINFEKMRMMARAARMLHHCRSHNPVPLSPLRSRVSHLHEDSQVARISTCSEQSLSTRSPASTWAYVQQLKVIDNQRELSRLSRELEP
# Procedure, shortened: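 Nucleotide exchange uses 100 nM EPAC1, 250 nM RAP1B-BODIPY-GDP and 50 uM GDP, with compounds in a concentration-titration series. After 5 min at room temperature, fluorescence (480 nm ex/540 nm em) is read every 5 min for 30 min. Data are normalized to control ATA and DMSO.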
# [9] = target: Rap guanine nucleotide exchange factor 3 (Homo sapiens) (UniProt O95398); test: Confirmatory qHTS for agonist of cAMP-regulated guanine nucleotide exchange factor 3 (EPAC1) (AID 1645881);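 further: EPAC1 catalysed release of BODIPY-GDP from Rap1B seen as fluorescence loss; nearly all actives have a fitted effect of over 75% in size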
# [10] = target: Rap guanine nucleotide exchange factor 4 (Homo sapiens) (UniProt Q8WZA2); test: Confirmatory qHTS for agonist of cAMP-regulated guanine nucleotide exchange factor 4 (EPAC2) (AID 1645884);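 further: nucleotide exchange releases bodipy-GDP from Rap1 and this lowers its fluorescence; nearly all actives have a fitted effect of over 65% in size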
# Sequence of Rap guanine nucleotide exchange factor 4 (Homo sapiens) (Q8WZA2 whole entry, looked up): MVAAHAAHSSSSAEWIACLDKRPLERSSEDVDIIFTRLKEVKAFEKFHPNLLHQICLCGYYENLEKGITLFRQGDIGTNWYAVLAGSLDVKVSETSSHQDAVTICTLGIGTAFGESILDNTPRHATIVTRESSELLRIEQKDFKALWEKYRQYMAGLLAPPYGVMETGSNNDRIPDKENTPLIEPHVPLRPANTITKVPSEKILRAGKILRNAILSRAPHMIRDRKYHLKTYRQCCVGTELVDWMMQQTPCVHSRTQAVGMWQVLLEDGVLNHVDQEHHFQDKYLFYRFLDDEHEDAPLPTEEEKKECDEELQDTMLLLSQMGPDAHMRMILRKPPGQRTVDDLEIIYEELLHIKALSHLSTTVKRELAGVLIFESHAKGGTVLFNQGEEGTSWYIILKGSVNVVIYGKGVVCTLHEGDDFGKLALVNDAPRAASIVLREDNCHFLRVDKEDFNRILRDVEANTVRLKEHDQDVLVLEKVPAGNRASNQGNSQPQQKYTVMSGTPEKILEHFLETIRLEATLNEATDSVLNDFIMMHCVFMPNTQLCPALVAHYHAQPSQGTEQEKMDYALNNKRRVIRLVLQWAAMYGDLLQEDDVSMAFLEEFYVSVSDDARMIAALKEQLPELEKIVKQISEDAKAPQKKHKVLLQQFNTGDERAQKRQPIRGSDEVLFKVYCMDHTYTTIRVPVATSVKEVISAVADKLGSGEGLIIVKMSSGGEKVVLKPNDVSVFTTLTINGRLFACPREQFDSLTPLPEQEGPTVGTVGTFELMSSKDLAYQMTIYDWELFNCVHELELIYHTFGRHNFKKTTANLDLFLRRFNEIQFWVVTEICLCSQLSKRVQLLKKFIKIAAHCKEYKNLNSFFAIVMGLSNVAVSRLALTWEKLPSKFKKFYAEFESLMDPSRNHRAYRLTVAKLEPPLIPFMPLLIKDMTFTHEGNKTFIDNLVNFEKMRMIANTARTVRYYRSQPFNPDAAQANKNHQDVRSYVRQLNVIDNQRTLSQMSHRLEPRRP
# [11] = target: Rap guanine nucleotide exchange factor 4 (Homo sapiens) (UniProt Q8WZA2); test: Confirmatory qHTS for antagonist of cAMP-regulated guanine nucleotide exchange factor 4 (EPAC2) (AID 1645885); further: nearly all actives have a fitted effect of over 25% in size; further: potency means the concentration at half of the fitted maximal effect
# [12] = target: Rap guanine nucleotide exchange factor 3 (Homo sapiens) (UniProt O95398); test: Counterscreen qHTS for antagonist of cAMP-regulated guanine nucleotide exchange factor 3 (EPAC1) (AID 1645888);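 further: fluorescence loss as bound BODIPY-GDP is released from Rap1B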
# Procedure, shortened: (§1)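 Measured: fluorescence of BODIPY-GDP bound to Rap1B, which falls as exchange proceeds. Conditions include 50 uM competing GDP, 5 and 30 min reads, and a later cAMP challenge for antagonist detection.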
# [13] = target: Tumor susceptibility gene 101 protein (Homo sapiens) (UniProt Q99816); test: qHTS Assay for Iinhibitors of HIV-1 Budding by Blocking the Interaction of PTAP/TSG101: Hit Validation (AID 651600); further: nearly all actives have a fitted effect of over 70% in size; further: potency means the concentration at half of the fitted maximal effect
# Sequence of Tumor susceptibility gene 101 protein (Homo sapiens) (Q99816 whole entry, looked up, the tested form may be a part): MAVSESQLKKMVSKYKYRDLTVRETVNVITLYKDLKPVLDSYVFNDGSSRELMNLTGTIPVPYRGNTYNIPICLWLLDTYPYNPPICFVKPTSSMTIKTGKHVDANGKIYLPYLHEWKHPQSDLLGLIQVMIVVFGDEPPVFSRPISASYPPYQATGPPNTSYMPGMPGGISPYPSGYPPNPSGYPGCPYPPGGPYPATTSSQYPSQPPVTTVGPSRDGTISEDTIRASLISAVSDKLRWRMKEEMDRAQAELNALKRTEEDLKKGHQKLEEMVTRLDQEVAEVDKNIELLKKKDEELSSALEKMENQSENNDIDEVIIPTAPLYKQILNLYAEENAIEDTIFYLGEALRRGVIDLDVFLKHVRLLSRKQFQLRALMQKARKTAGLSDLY
# Procedure, shortened: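 Fluorescence polarization binding assay: Tsg101 binding domain (10 uM final) pre-dispensed with compounds, then FITC-labeled PTAP-motif peptide (50 nM final) added; 20 min at r.t. in HEPES pH 7.5 buffer with NaCl, Tween 20, EDTA, TCEP.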
# [14] = target: Rap guanine nucleotide exchange factor 3 (Homo sapiens) (UniProt O95398); test: Counterscreen qHTS for agonist of cAMP-regulated guanine nucleotide exchange factor 3 (EPAC1) (AID 1645889); further: nearly all actives have a fitted effect of over 40% in size
# Procedure, shortened: as §1
structure (smiles),measurement,setting,value
CC1=C(C(=O)Nc2ccc(CN)cc2)C(c2ccccc2Cl)N=C(Nc2nc3ccccc3o2)N1 (stereo unspecified),Potency,[1],10.7 µM (active)
COc1cccc(NC(=O)CN(CCc2ccccc2)S(=O)(=O)c2ccc(Cl)cc2)c1,Potency,[2],8.51 µM (active)
C[C@@H]1C[C@H]2[C@@H]3C[C@H](F)C4=CC(=O)C=C[C@]4(C)[C@@]3(F)[C@@H](O)C[C@]2(C)[C@@]1(O)C(=O)COC(=O)C(C)(C)C,outcome,[3],inactive
same,Potency,[4],0.00124 µM (active)
same,Potency,[5],inactive
same,Potency,[1],9.52 µM (active)
same,Potency,[6],inactive
same,Potency,[7],inactive
C=C1CC[C@H](O)C/C1=C\C=C1/CCCC2(C)C1CCC2C(C)CCCC(C)C (stereo partly specified),Potency,[1],23.9 µM (active)
Cc1cccc(-n2cnc3cc(C(=O)NC4CCCC4)ccc32)c1,Potency,[2],39.8 µM (active)
COc1ccccc1NC(=O)Cn1c(=O)n(Cc2nc(-c3ccccc3)no2)c(=O)c2ccccc21,Potency,[1],2.39 µM (active)
CC1=C(C(=O)Nc2cccc(-c3ccn[nH]3)c2)C(c2ccccc2Cl)N=C(Nc2nc3ccccc3o2)N1 (stereo unspecified),Potency,[1],0.477 µM (active)
COc1ccc(NC(=O)CSc2nc3ccccc3n2Cc2cccc(OC)c2)cc1,Potency,[1],2.68 µM (active)
O=c1[nH]c2ccc(S(=O)(=O)Nc3cc(Cl)ccc3O)cc2o1,Potency,[1],9.52 µM (active)
Oc1cccc(Nc2nc(-c3ccccc3)nc3ccccc23)c1,Potency,[2],15.8 µM (active)
COc1ccc(CCNc2nc(SCc3ccccc3F)nc3ccccc23)cc1OC,Potency,[1],0.849 µM (active)
CC1=C(C(=O)Nc2nnc(C(F)(F)F)s2)C(c2ccccc2Cl)N=C(Nc2nc3ccccc3o2)N1 (stereo unspecified),Potency,[1],10.7 µM (active)
COc1ccc(C(=O)CSc2nc(C)cc(C)c2C(=O)Nc2ccccc2C)cc1,Potency,[2],inactive
COCCCNC(=O)CCC(=O)NNc1nc2ccccc2c2nc(-c3ccccc3)nn12,Potency,[1],9.52 µM (active)
Nc1nc(N)c(S(=O)(=O)c2ccccc2)c(Nc2ccc(Br)cc2)n1,Potency,[1],4.77 µM (active)
O=C(Nc1cccc(Cl)c1)c1c(NC(=O)C(F)(F)F)sc2c1CCCC2,Potency,[1],0.354 µM (active)
same,Potency,[8],37.9 µM (active)
same,Potency,[9],inactive
same,Potency,[10],inactive
same,Potency,[11],inactive
same,Potency,[12],inactive
COc1cc2nc(N3CCCC3)nc(NC3CC3)c2cc1OC,Potency,[2],38.8 µM (active)
COc1cc(=O)n2c(c1C(=O)NCc1ccc3c(c1)OCO3)CCN(C(=O)c1ccc(C)cc1C)CC2,Potency,[1],19 µM (active)
COc1ccc(OC)c(/C=C(\C#N)c2nc3ccccc3c(=O)[nH]2)c1,Potency,[13],inactive
same,Potency,[1],1.51 µM (active)
Cc1ccn2c(Nc3ccccc3C)c(-c3ccccn3)nc2c1,Potency,[1],0.952 µM (active)
CCOc1cc(C(Nc2cc(C)ccn2)c2ccc3cccnc3c2O)ccc1OC (stereo unspecified),Potency,[1],12.6 µM (active)
CCN(CC)C(=O)[C@]1(c2ccccc2)C[C@H]1CN,Potency,[1],inactive
same,Potency,[6],inactive
CCOc1ccccc1NC(=O)Cn1c(=O)n(CCC(=O)NCc2ccc3c(c2)OCO3)c(=O)c2ccccc21,Potency,[1],0.601 µM (active)
COc1ccc(NC(=O)CSc2ncc(-c3ccc(Cl)cc3)[nH]2)cc1OC,Potency,[1],0.849 µM (active)
CC(C)(C)c1ccc(-c2nc(SCC(=O)Nc3ccc(Cl)cc3)[nH]c(=O)c2C#N)cc1,Potency,[1],3.01 µM (active)
same,Potency,[8],84.9 µM (active)
same,Potency,[9],inactive
same,Potency,[10],inactive
same,Potency,[11],inactive
same,Potency,[12],inactive
same,Potency,[14],inactive
COc1ccccc1NC(=O)CSc1nc(-c2ccc(C(C)(C)C)cc2)c(C#N)c(=O)[nH]1,Potency,[1],0.756 µM (active)
same,Potency,[8],67.5 µM (active)
same,Potency,[9],inactive
same,Potency,[10],inactive
same,outcome,[11],inactive [at 12.7 µM]
same,Potency,[12],inactive
same,Potency,[14],inactive
CC(C)c1ccc(NC(=O)CSC2=Nc3ccccc3C3=NC(CC(=O)NC4CCCCC4)C(=O)N23)cc1 (stereo unspecified),Potency,[1],12 µM (active)
CCOc1ccc(NC(=O)Cn2cc(C(=O)c3ccco3)c3ccccc32)cc1,Potency,[1],4.77 µM (active)
Cc1ccc2c(c1)-c1c(c(C(=O)N3CCN(c4cc(C)ccc4C)CC3)nn1C)CS2,Potency,[13],18.3 µM (active)
same,Potency,[1],2.39 µM (active)
same,Potency,[8],inactive
same,Potency,[9],inactive
same,Potency,[10],inactive
same,Potency,[11],3.79 µM (active)
same,Potency,[12],inactive
same,Potency,[14],inactive
Nc1c(-c2nc(-c3ccc4c(c3)OCO4)cs2)c2ccccn2c1C(=O)c1ccccc1,Potency,[1],0.425 µM (active)
COc1cc(NC(=O)CSc2nc3ccccc3nc2Cc2ccccc2OC)cc(OC)c1,Potency,[1],0.301 µM (active)
CCOc1ccc(NC(=O)Cn2cc(C(=O)c3cccs3)c3ccccc32)cc1,Potency,[1],1.69 µM (active)
COc1ccc(C(=O)NC(c2ccccc2Cl)c2cc(Cl)c3cccnc3c2O)cc1 (stereo unspecified),Potency,[1],6.01 µM (active)
COc1ccc(-c2cn3cccnc3n2)cc1NC(=O)c1cc(C)cc(C)c1,Potency,[1],4.77 µM (active)
CN(C)[S+](=O)([O-])c1ccc([S+](=O)([O-])N(Cc2ccccc2)Cc2ccccn2)cc1,Potency,[1],5.35 µM (active)
